From PubChem BioAssay (NCI) come the findings set out here.

About 83,000 compounds went through this panel and 20% of them were active in at least one assay; those are over-represented in the sample as a whole.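 Compound tested at a single concentration for 48 hours in 96-well plates; a percent growth value below 10 was scored as active.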 Unmarked numbers belong to inactive results. Active and inactive are the calls of the source.

Among the test systems are NCI-H23 lung; NCI-H226 lung; NCI-H322M lung; HOP-62 NSCLC; NCI-H460 lung; HOP-92 NSCLC; NCI-H522 lung; A549/ATCC NSCLC; 786-0 renal; COLO 205 colon.
What all share (test): NCI-60 one-dose screen, 48 h (100 = growth as untreated, 0 = no growth, -100 = all killed)
Conditions in all cases: 10 µM

With `CC1(C)CC[C@]23CC[C@]4(C)[C@H](CC[C@@H]5[C@@]6(C)CC[C@H](N)C(C)(C)[C@@H]6CC[C@]54C)[C@H]2[C@H]1OC3=O`, the growth with NCI-H23 lung is -94.7% (active); with NCI-H226 lung, -90% (active); with NCI-H322M lung it was -99.5% (active); in the experiment with HOP-62 NSCLC, -77.2% (active); in the experiment on NCI-H460 lung, -13.9% (active); in the experiment with HOP-92 NSCLC, -65.5% (active). The growth is -85.5% (active) in the experiment with NCI-H522 lung, -88.9% (active) with A549/ATCC NSCLC, -94.8% (active) with 786-0 renal and -69.5% (active) in the experiment with COLO 205 colon.
`COc1ccc(-c2cc(C(=O)N=Nc3c(O)[nH]c4ccc(F)cc34)c3ccccc3n2)cc1`: the growth is 44.4% in the experiment on NCI-H23 lung; 68.3% in the experiment with NCI-H226 lung; 76.4% in the experiment on NCI-H322M lung; 110% with HOP-62 NSCLC; 44.2% in the experiment with NCI-H460 lung; 87.1% in the experiment on HOP-92 NSCLC. Moreover, the growth with NCI-H522 lung is 70.8%; in the experiment on A549/ATCC NSCLC it was 88.3%; with 786-0 renal, 63.5%; in the experiment on COLO 205 colon, 103%.
With `O=C(CSc1nnc(-c2c[nH]c3ccccc23)n1-c1ccccc1)c1ccccc1`, the growth in the experiment on NCI-H23 lung was 44.9%; in the experiment on NCI-H226 lung it was 4.48% (active); in the experiment on NCI-H322M lung it was 81.2%; with HOP-62 NSCLC, 23.4%; with NCI-H460 lung it was 61.8%; with HOP-92 NSCLC, 47%. Further, the growth is 71.6% in the experiment on NCI-H522 lung, 85.5% in the experiment on A549/ATCC NSCLC, 29.6% in the experiment with 786-0 renal and 93.4% with COLO 205 colon.
On to `O=c1[nH][nH]c(Nc2ccccc2)c1N=Nc1ccc(F)cc1`, for which the growth in the experiment on NCI-H23 lung was 102%; with NCI-H226 lung it was 84.4%; in the experiment with NCI-H322M lung, 83.5%; in the experiment on HOP-62 NSCLC, 119%; with NCI-H460 lung, 101%; in the experiment on HOP-92 NSCLC, 71.2%. The growth in the experiment on NCI-H522 lung is 75.1%; in the experiment with A549/ATCC NSCLC, 84.8%; with 786-0 renal, 91.3%; in the experiment on COLO 205 colon it was 107%.
With `O=C(CSc1nnc(-c2c[nH]c3ccccc23)n1-c1ccccc1)c1ccc(Br)cc1`, the growth is 54% in the experiment on NCI-H23 lung; 39.1% in the experiment with NCI-H226 lung; 45.7% in the experiment with NCI-H322M lung; 73.6% in the experiment with HOP-62 NSCLC; 34.5% with NCI-H460 lung; 28.1% with HOP-92 NSCLC. The growth was 46.3% in the experiment with NCI-H522 lung, 29.9% in the experiment on A549/ATCC NSCLC, 82.4% in the experiment with 786-0 renal and 13.5% with COLO 205 colon.
Consider `CC1=C2C(=C[C@@](C)(COCOCCCl)[C@@H]2O)C(=O)[C@](C)(O)C12CC2`, for which the growth in the experiment with NCI-H23 lung was -81.7% (active); in the experiment with NCI-H226 lung, -39.2% (active); with NCI-H322M lung it was -18.2% (active); in the experiment on HOP-62 NSCLC, -51.1% (active); in the experiment on NCI-H460 lung, -11% (active); with HOP-92 NSCLC, -14.6% (active). Also, the growth with NCI-H522 lung is -74.4% (active); in the experiment on A549/ATCC NSCLC it was -1.86% (active); in the experiment on 786-0 renal, -36.2% (active); with COLO 205 colon, -73.7% (active).
For `O=c1[nH]c2ccccc2cc1CSc1ccc(Nc2nccc(-c3ccc4c(c3)OCO4)n2)cc1`, the growth in the experiment on NCI-H23 lung was 86.1%; in the experiment on NCI-H226 lung, 74%; in the experiment on NCI-H322M lung, 97.7%; in the experiment on HOP-62 NSCLC it was 84%; with NCI-H460 lung, 83.1%; with HOP-92 NSCLC, 78.6%. Also, the growth in the experiment with NCI-H522 lung was 96.9%; with A549/ATCC NSCLC, 76.7%; in the experiment with 786-0 renal it was 84.7%; in the experiment on COLO 205 colon, 71.6%.
Take `O=C(c1ccc(O)cc1)C1[C@H](c2ccc(Br)cc2)[C@@H](c2ccccc2)NC12C(=O)Nc1ccccc12` (stereo not given in full): the growth with NCI-H23 lung was 7.68% (active); in the experiment with NCI-H226 lung, 43.5%; in the experiment on NCI-H322M lung, 51.6%; in the experiment with HOP-62 NSCLC, 39.4%; with NCI-H460 lung, 2.57% (active); with HOP-92 NSCLC, 8.1% (active). Besides, the growth in the experiment with NCI-H522 lung is 32.4%; in the experiment on A549/ATCC NSCLC, 29.5%; in the experiment with 786-0 renal, 16.3%; in the experiment with COLO 205 colon it was -46.4% (active).
Take `N#Cc1c(-c2ccc(F)cc2)nc(SCc2ccc(F)cc2)nc1N1CCOCC1`: the growth is 71.8% in the experiment on NCI-H23 lung; 48.4% in the experiment on NCI-H226 lung; 78.4% with NCI-H322M lung; 24.3% with HOP-62 NSCLC; 73.9% in the experiment on NCI-H460 lung; 34.3% in the experiment with HOP-92 NSCLC. The growth in the experiment on NCI-H522 lung was 55%; in the experiment with A549/ATCC NSCLC, 69%; with 786-0 renal it was 24.7%; in the experiment with COLO 205 colon, 97.7%.
As to `COc1ccc(C2N(c3ccc(Br)cc3)N=C(C(C)=O)N2[C@H]2[C@H](OC(C)=O)O[C@H](COC(C)=O)[C@@H](OC(C)=O)[C@@H]2OC(C)=O)cc1` (stereo not given in full), the growth with NCI-H23 lung is 75.4%; in the experiment with NCI-H226 lung it was 69.6%; with NCI-H322M lung, 73.7%; with HOP-62 NSCLC it was 92%; in the experiment on NCI-H460 lung it was 52.1%; with HOP-92 NSCLC, 79.2%. The growth in the experiment on NCI-H522 lung is 48.1%; in the experiment on A549/ATCC NSCLC, 66.1%; in the experiment with 786-0 renal it was 92.6%; in the experiment with COLO 205 colon it was 88.1%.
In the case of `COc1cc2c3c(n(CCCNC(C)C)c(=O)c2cc1OC)-c1nc2c(cc1C3=O)OCO2`, the growth in the experiment with NCI-H23 lung is 16.5%; in the experiment with NCI-H226 lung, -32.2% (active); in the experiment with NCI-H322M lung it was 60.3%; with HOP-62 NSCLC, 5.84% (active); with NCI-H460 lung it was -74.2% (active); in the experiment on HOP-92 NSCLC, 66.5%. For the same molecule, the growth is 50.9% in the experiment with NCI-H522 lung, -62.8% (active) with A549/ATCC NSCLC, -78.3% (active) in the experiment on 786-0 renal and -67.6% (active) in the experiment on COLO 205 colon.
As to `O=S(=O)(Nc1ncccn1)c1ccc(-n2c(-c3ccc(Br)cc3)nc(-c3ccccc3)c2-c2ccccc2)cc1`, the growth was 22.5% in the experiment with NCI-H23 lung; 26% in the experiment on NCI-H226 lung; 64.1% in the experiment with NCI-H322M lung; 56.8% with HOP-62 NSCLC; 31.7% in the experiment with NCI-H460 lung; 11.4% in the experiment on HOP-92 NSCLC. Also, the growth with NCI-H522 lung was 74.5%; in the experiment on A549/ATCC NSCLC, 34.9%; in the experiment on 786-0 renal it was 34.5%; in the experiment on COLO 205 colon, 124%.
In the case of `O=C(Nc1cc(Cl)cc(Cl)c1)Nc1cc(Cl)cc(Cl)c1`, the growth is -21.1% (active) with NCI-H23 lung; -37.8% (active) in the experiment on NCI-H226 lung; -5.15% (active) with NCI-H322M lung; -30.3% (active) in the experiment with HOP-62 NSCLC; -16.2% (active) in the experiment on NCI-H460 lung; -33.8% (active) in the experiment on HOP-92 NSCLC. Besides, the growth is -36.1% (active) in the experiment with NCI-H522 lung, 1.01% (active) with A549/ATCC NSCLC, -1.4% (active) with 786-0 renal and -98.9% (active) in the experiment with COLO 205 colon.
